tested on: VDR:RXRa (NR concentration 270 nM, RXRa partner concentration 90 nM); assay: PBM binding z-score (relative to random genomic background probes); higher = stronger binding; sequences stand for … in GC…GCGATTGACAGCGTAGAATGAAGG
Experimental: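 Protein-binding microarray (Agilent 4x180K custom design, double-stranded 60-nt probes: 5' GC cap, 34-nt variable region, 24-nt constant primer region; full probe sequence given). Purified or IVT nuclear receptor:RXRα heterodimers (3:1 NR:RXRα, mostly 270:90 nM) or homodimers were incubated for 1 h in PBS with 2% milk and no ligand, then detected with Alexa488 antibodies. Fluorescence from o1-orientation probes (~5 replicates averaged) was converted to z-scores against 500 random hg19 background probes. Variable regions are seed direct-repeat (DR0–DR5) sites, all their single-nucleotide variants and half-site ablations.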

Sequence	PBM binding z-score
TCATATAGGTAAAAGGCGAAAGTCGGTGTGGTAA	0.679
CTCGAAAGGTCGTGCTCATGTGAGTATACCAAAC	3.36
ATCTCTAGGTAACAACTTCAGTGAAAGAGAGGAC	0.366
CCTACTGGGCCATTCAGAGTTCATTGATCATATG	3.5
TTACCAAGGTGAGATGAGGTCGTTGATCCAACTC	4.7
ATCTCTAGGTAAGACTTAGTTCAGTGAAGAACGC	0.582
GCAGACAGGTGAACCGCAGGTAACTCAGGGTGGC	0.332
ACTAGCAGTCCAAGTTTGGGTCACTCAAACAAAG	0.754
CCTTACGGGTCACTGACAGGTAATAGCATTTGGA	3.17
CGAACGAGTGCATGAGTTGATAGCAAATGCCGAT	1.58
CAAACTAGGTAAAGGTCAAAGTCGGTTTGTGCCA	5.38
AGAATGAGGTTATACGTAGATCATGGAAGAAAGT	1.72
CGAACTAGGTCATCCAGGAGAGTGAATACATTGA	2.35
AGAACGAGGGCACGCCGAGTTGATAGCAGAGTAG	2.27
TAGCCTACGTCATTGGGCCAGTATAGTACGCATC	-0.617
TCTGCTAGGTCAGTTGGTCAGCTAACGAGCTGCC	0.166
ATAGGTAGGTTAAGGGTCATTCAGGTTGGTTCGC	5.65
ATCTCTAGGTAAGACTCAGTTCAATGAAGAACGC	1.07
GCTCGGAGGACAAGGTCAAAGCTTTGTCCGTAGA	3.38
ATCGAAAGGTCGTGAGGTGGGTATACAGAAAGGC	3.58

Sequence	PBM binding z-score
CCTTACGGGTCACTCCAGGTTATACCATCGGAGT	4.19
TCTAGTTGGTAAAAGGTCACACACTCGAAATGCG	4.89
TGAATGAGGTTAAAGATCAGGGAACGTGGCGTCG	1.99
GCTAGCAGGCCATTTGGGTCACTCATTGACGGGC	0.798
CCGACTGGGGCAGAAAGGTTACCCTACCATCCGG	0.717
CTCGAAAGGTCGGTTGAGGTGTGTATACGGATAA	1.03
TCATATAGGTAAACAGGTGATAGTCCGTAAGTTA	0.955
CCAACTGGGCCAAGGTCATTGATCAGTCAAAGCA	3.1
AGTCAAAGTTCAGGACGAGGGAACGTAAAGCACG	2.05
ACTAGCAGGCCAAGTTTGGGACACTCAAACAAAG	-0.55
ATCGAAAGGTCGAGGTGAGAATAGAGAAAGGGAA	2.37
GCGTCTGGGGCATCAGCAGGTTACCATAACTTAA	-0.165
CCTAGTTGGACAGGAGGTCACACACCGGATATGA	3.69
AGAACCAGGGCAATGAGTTGATAGCACGGGTGGC	3.6
GCATATAGGTAATACACGGTGAAAGTCCGATTGT	-0.0227
CCTATTAATTGACCATAAGGGCAACCGAAGCTCG	0.371
TCGAGTAGGTTAGTCGGGGCATTCTGCCAACATA	2.15
ATCGTAAGGTCGAAGGTGAGTATACCCACCCGAA	2.04
TGGAGTAGGTTAGTCGGGGCATTCAGCCAACATA	2.43
CCTACTGGGCCAAGGTCACTGATCAGTCAAAGCA	2.92
